Shown are actives, neighbours in structure and some others; about 2.6% of the full set was active somewhere.
TAG inh = inhibitors of triacylglycerol accumulation, primary screen, cell-based, uHTS, fluorescence, H9c2; inhibition, % at 12.5 µM; H9c2 cells, Nile Red lipid (TAG) fluorescence; cells loaded with 200 µM oleic acid; 230,000 compounds, 0.66% hits; AID 651582, 2012;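 active = pattern-corrected inhibition of lipid staining of at least 50% with the nuclear-stain viability signal not falling by more than 50%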;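 note: 0% = DMSO wells and 100% = triacsin C control wells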
Jurkat NFkB inh = inhibitors of induced NF-kB luciferase reporter, primary screen, TCR NF-kB activation inhibitor project, cell-based, luminescence, uHTS; Jurkat, PMA/ionomycin-induced NF-kB luciferase reporter; inhibition, % at 4 µM; 330,000 compounds, 0.53% hits; in the data active = inhibition above about 50%
697 NFkB inh = inhibitors of PMA/ionomycin-induced NF-kB reporter, 697 cells, primary screen, B-cell NF-kB inhibitor project, cell-based, luminescence, uHTS; AID 435022, 2010; 330,000 compounds, 0.33% hits; 697 B-cell NF-kB luciferase reporter, 16 h; inhibition, % at 4 µM; in the data active = inhibition above about 35%
NR2F2 inh = NR2F2 transcriptional activity inhibitors, primary screen, cell-based, luciferase reporter, HEK293T, luminescence; AID 686940, 2013; inhibition, % at 8.6 µM; 370,000 compounds, 0.7% hits; HEK293T NGFI-A luciferase reporter; COUP transcription factor 2 (Homo sapiens), P24468;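 active = inhibition above a per-plate cutoff, mean inhibition of test wells between control levels plus 3 SD, cut at about 38% in these data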;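 note: cells cotransfected with COUP-TFII expression vector driving the NGFI-A reporter; 0% = median of COUP-TF2 test wells and 100% = reporter-only cells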
Target sequence (P24468 whole entry, looked up): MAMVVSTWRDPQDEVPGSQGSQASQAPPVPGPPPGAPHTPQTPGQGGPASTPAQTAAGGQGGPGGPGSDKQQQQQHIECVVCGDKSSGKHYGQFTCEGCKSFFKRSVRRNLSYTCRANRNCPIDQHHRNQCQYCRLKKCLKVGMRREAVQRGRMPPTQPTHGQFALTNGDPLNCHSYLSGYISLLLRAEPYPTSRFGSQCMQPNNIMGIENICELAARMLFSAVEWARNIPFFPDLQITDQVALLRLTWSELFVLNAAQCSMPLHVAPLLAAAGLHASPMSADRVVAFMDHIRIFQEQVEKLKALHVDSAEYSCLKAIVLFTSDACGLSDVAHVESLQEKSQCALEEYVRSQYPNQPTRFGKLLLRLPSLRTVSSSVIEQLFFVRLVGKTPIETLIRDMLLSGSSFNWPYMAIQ
Gli-Sufu antag = Gli-Sufu pathway antagonists, primary screen, luciferase luminescence, Sufu-KO-LIGHT cells, uHTS; Sufu-KO-LIGHT fibroblasts, Gli luciferase reporter luminescence; 340,000 compounds, 0.74% hits; inhibition, % at 5 µM; AID 588413, 2011;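 active = inhibition above about 55%, limit read from the data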;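 note: 0% = DMSO-treated cells and 100% = wells with medium but no cells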
H9c2 protect = cardioprotection against H2O2-induced cell death, primary screen, uHTS, H9c2 cells, ATPLite luminescence; H9c2 cardiomyocytes, H2O2 injury protection, 2 h; protection from H2O2 cell death, % at 20 µM; 360,000 compounds, 0.63% hits;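 active = compounds giving at least 50% protection of heart cells from peroxide-induced death in the single-dose screen, raw or plate-pattern-corrected value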;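 note: 0% = DMSO wells with peroxide and 100% = DMSO wells without peroxide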
Gli antag conf = Gli-SUFU pathway antagonists, confirmation, single concentration, luciferase luminescence, Sufu-KO-LIGHT cells; Gli luciferase reporter; inhibition, % at 5 µM; 2,500 compounds, 40% hits; AID 602428, 2012; shares compounds with Gli-Sufu antag;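 active = mean inhibition at 5 µM reaching about 45%, limit read from the data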;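 note: plate controls were DMSO-treated cells for no effect and wells lacking cells for full effect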
SufuKO cytotox = cytotoxicity in Sufu-KO-LIGHT cells, confirmation, cytotoxicity control for Gli-SUFU antagonist project, cell-based, ATP luminescence, single concentration; shares compounds with Gli-Sufu antag; cytotoxicity, % at 5 µM; 2,500 compounds, 32% hits;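 active = mean cytotoxicity at 5 µM above about 25%, limit read from the data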;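 note: cells exposed to compound overnight for roughly 16 to 18 hours; plate controls were DMSO wells with cells for no effect and medium without cells for full effect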
Wnt3a cs = Wnt3a reporter signal inhibition, confirmation, counter-screen for Gli-SUFU antagonist project, Wnt-LIGHT cells, luminescence, single concentration; AID 651995, 2013; Wnt3a-driven luciferase reporter; shares compounds with Gli-Sufu antag; inhibition, % at 6.25 µM; 2,500 compounds, 20% hits;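 active = mean inhibition above about 25%, limit read from the data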
VP16 Luc counter = Gal4-VP16 luciferase reporter inhibitors, counter-screen for COUP-TFII antagonist project, cell-based, luminescence, HEK293. shares compounds with NR2F2 inh. AID 687007, 2013. 2,500 compounds, 25% hits. inhibition, % at 8.5 µM; in the data active = inhibition above about 13%
COUP-TFII conf = NR2F2 transcriptional activity inhibitors, confirmation, cell-based, luciferase reporter, HEK293, triplicate; inhibition, % at 8.5 µM; shares compounds with NR2F2 inh; 2,500 compounds, 45% hits; AID 687008, 2013; HEK293 NGFI-A luciferase reporter, luminescence;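 active = mean inhibition over three repeats above a set limit taken from the earlier primary screen, cut at about 38% in these data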;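 note: 100% = cells given the luciferase reporter alone without the COUP-TF2 vector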
The depositor's hits bear a star; nt = no result shown.

SMILES	TAG inh	Jurkat NFkB inh	697 NFkB inh	NR2F2 inh	Gli-Sufu antag	H9c2 protect	Gli antag conf	SufuKO cytotox	Wnt3a cs	VP16 Luc counter	COUP-TFII conf
CC(O)c1nc2ccccc2n1C/C=C/c1ccccc1 (stereo not drawn)	-17	-5	6	-1	4	4	nt	nt	nt	nt	nt
CCN(CC)c1nc(-c2ccccn2)nc(-c2ccccc2)c1C#N	nt	4	9	41*	63*	-5	25	12	10	1	11
COC(=O)[C@]12C[C@H](CC(=O)NCc3cccc4ccccc34)C(=O)N(Cc3ccccc3)C1=C[C@H](C(C)C)O[C@@H]2C1CC1	nt	nt	nt	6	nt	nt	nt	nt	nt	nt	nt
CC1(C)CC(N2CCN(Cc3ccccc3)CC2)=CC(=[N+]2CCCCC2)C1	-13	47	-15	53*	79*	-10	85*	34*	39*	5	36
O=C(CCn1cnc(-c2ccccc2)c1-c1ccccc1)N/N=C/c1ccc(O)cc1	nt	21	3	-2	2	8	nt	nt	nt	nt	nt
COc1ccc(NS(=O)(=O)c2ccc(N3CCOCC3)c(N)c2)cc1	-47	25	-25	48*	62*	-23	61*	26*	28*	-9	33
O=C(C(=O)N1CCC(CNS(=O)(=O)c2ccccc2OC(F)(F)F)CC1)c1cccs1	nt	nt	nt	-16	nt	nt	nt	nt	nt	nt	nt
Fc1ccc2[nH]c3c(NCc4ccccc4)ncnc3c2c1	nt	9	22	55*	60*	-22	68*	12	34*	1	38*
NC(=O)c1ccc(N2CCN(S(=O)(=O)c3cccs3)CC2)c([N+](=O)[O-])c1	-22	-17	-8	60*	56*	-21	65*	14	36*	5	56*
Cc1ccc(NC(=O)COc2ccccc2C(N)=O)cc1S(=O)(=O)N1CCCCCC1	-37	30	-5	60*	50	-12	48*	28*	-13	-7	46*
O=c1c(O)c(-c2cccs2)oc2ccccc12	-8	-1	-17	-10	12	30	nt	nt	nt	nt	nt
Cc1ccc(C(=O)CSc2nc3cc(S(=O)(=O)N4CCOCC4)ccc3o2)cc1	4	-13	-19	1	5	-12	nt	nt	nt	nt	nt
CCOC(=O)c1sc(NC(=O)c2ccc(S(=O)(=O)N(C)C)cc2)cc1C	nt	-7	-46	14	12	0	nt	nt	nt	nt	nt
COc1ccc(Cn2ccc3ccc(-c4ccc5ccn(Cc6ccc(C#N)cc6)c5c4)cc32)cc1	nt	nt	nt	-4	nt	nt	nt	nt	nt	nt	nt
COc1ccc(NS(=O)(=O)c2ccc(NC(=O)c3ccc(CN4CCOCC4)cc3)cc2)cc1	-21	28	-52	64*	57*	-20	28	13	3	-4	52*
COc1ccc(C(=O)C(CN2CCOCC2)c2ccccc2)cc1F (stereo not drawn)	39	nt	nt	-22	55	-4	17	1	19	nt	nt
CC1(C)CC(N2CCCC2)=CC(=[N+]2CCCCC2)C1	nt	36	33	56*	82*	-20	85*	33*	42*	8	45*
Cc1cccc(OCCC(=O)Nc2ccc(C)c(S(=O)(=O)N3CCCCC3)c2)c1	-24	nt	nt	38*	62*	-10	22	22	-32	-7	8
Cc1ccc(Cl)cc1N1CCN(C(=O)CSc2nnc3n2C(C)(C)Cc2ccccc2-3)CC1	-10	29	-5	63*	61*	-7	60*	20	8	9	50*
CCC(C)(C)c1ccc(Oc2ccc(N)cc2)cc1	69*	nt	nt	95*	74*	-10	83*	31*	105*	91*	98*
COc1ccc(CN(C)C(=O)c2cccc(NC(=O)CC3SC(N4CCCCC4)=NC3=O)c2)c(OC)c1 (stereo not drawn)	-14	nt	nt	58*	65*	-10	49*	13	-5	0	44*
CCOC(=O)c1[nH]c(C)c(C(=O)N2CCN(c3ccccc3)CC2)c1C	nt	9	29	7	7	3	nt	nt	nt	nt	nt
O=c1cc(N2CCN(c3ccccc3)CC2)[nH]c(=O)n1-c1ccccc1Cl	nt	6	18	16	-4	-4	nt	nt	nt	nt	nt
O=C(O)c1ccc(CSc2nnc(COc3ccccc3)o2)cc1	nt	5	5	7	4	3	nt	nt	nt	nt	nt
CCOc1ccc(OCc2ccc(C(=O)NC(C)(C)C)o2)cc1	-21	-6	-127	8	53	-8	13	12	-20	nt	nt
SMILES	TAG inh	Jurkat NFkB inh	697 NFkB inh	NR2F2 inh	Gli-Sufu antag	H9c2 protect	Gli antag conf	SufuKO cytotox	Wnt3a cs	VP16 Luc counter	COUP-TFII conf
Cc1ccc(NC(=O)/C=C/c2ccco2)cc1S(=O)(=O)N1CCCCCC1	4	6	-24	50*	77*	-11	88*	9	-23	0	31
COc1ccc(C(=O)O/N=C(\N)c2ccc(OC)c(OC)c2)c(OC)c1	nt	-35	-27	nt	30	0	nt	nt	nt	nt	nt
CC(C)(C)C(=O)Nc1cc2nn(-c3ccccc3)nc2cc1Cl	10	nt	nt	87*	81*	-40	87*	83*	104*	72*	101*
Cc1nn(C)c(C(=O)NCc2ccc(Cl)cc2)c1Cl	nt	45	-32	61*	63*	-16	53*	29*	20	1	44*
Fc1ccc(Nc2nc(N3CCOCC3)nc(N3CCOCC3)n2)cc1	nt	-15	-6	9	37	2	nt	nt	nt	nt	nt
CC1(C)CC(N2CCCC2)=CC(=[N+]2CCCC2)C1	nt	36	20	47*	82*	-21	86*	34*	35*	4	27
Oc1c(Cl)cc(Cl)c2cccnc12	nt	nt	nt	-10	-2	-3	nt	nt	nt	nt	nt
CCC(=O)N1CCc2cc(OC)c(OC)cc2C1COc1ccc(C(=O)OC)cc1 (stereo not drawn)	nt	16	3	-2	3	15	nt	nt	nt	nt	nt
CSc1nnc(Cn2c(=O)sc3ccccc32)n1-c1ccccc1C	-10	6	-12	17	52	20	24	0	-4	nt	nt

Screening results from PubChem.
